Shown are actives, neighbours in structure and some others; about 1.5% of the full set was active somewhere.
VLA-4 agonist = allosterically activates the human VLA-4 integrin | activation, % at 10 µM (by protocol) | Jurkat cells, LDV-FITC binding, flow cytometry | P13612 | 24,000 tested, under 10 active;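 active = fluorescent ligand binding to cells raised by more than 40% of the manganese-induced maximum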;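 also: 0% = ligand binding without compound and 100% = manganese-stimulated maximal binding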
Target sequence (P13612 whole entry, looked up): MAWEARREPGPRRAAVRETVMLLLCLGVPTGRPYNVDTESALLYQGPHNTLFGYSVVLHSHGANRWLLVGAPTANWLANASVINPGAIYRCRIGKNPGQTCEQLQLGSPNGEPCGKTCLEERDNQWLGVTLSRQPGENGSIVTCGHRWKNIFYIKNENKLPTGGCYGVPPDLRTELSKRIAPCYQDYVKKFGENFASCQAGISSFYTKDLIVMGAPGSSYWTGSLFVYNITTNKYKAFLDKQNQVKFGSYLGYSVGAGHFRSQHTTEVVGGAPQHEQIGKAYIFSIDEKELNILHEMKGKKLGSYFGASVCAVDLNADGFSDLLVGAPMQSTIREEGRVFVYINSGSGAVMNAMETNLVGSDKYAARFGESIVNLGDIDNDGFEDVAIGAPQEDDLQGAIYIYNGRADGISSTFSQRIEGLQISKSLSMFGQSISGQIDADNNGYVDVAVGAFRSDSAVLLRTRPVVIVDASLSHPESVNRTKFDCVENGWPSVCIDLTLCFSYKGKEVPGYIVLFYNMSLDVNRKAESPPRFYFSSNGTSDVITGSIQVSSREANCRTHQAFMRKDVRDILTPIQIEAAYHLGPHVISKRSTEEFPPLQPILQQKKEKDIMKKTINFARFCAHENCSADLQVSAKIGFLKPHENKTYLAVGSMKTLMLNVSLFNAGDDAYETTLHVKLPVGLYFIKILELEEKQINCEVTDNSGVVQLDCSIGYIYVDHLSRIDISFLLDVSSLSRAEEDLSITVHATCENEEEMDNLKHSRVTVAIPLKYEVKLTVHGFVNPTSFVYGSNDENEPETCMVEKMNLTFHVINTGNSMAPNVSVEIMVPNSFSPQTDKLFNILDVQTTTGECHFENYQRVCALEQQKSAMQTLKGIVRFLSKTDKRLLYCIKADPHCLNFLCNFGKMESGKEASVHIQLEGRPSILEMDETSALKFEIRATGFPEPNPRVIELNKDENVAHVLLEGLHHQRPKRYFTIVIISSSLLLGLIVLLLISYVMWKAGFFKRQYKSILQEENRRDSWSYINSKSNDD
VLA-4 antagonist = inhibition of LDV-FITC ligand binding to human VLA-4 integrin; P13612; Jurkat cells, LDV-FITC binding with Mn2+, flow cytometry; 100% = Mn2+-driven binding gain fully reversed; inhibition, % at 10 µM (by protocol); actives 0.2% (n = 24,000); AID 529;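 active = inhibition above 50%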;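 also: 0% = Mn2+ stimulated cells lacking compound and 100% = ligand binding without Mn2+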
Jurkat autofluor = autofluorescence counter-screen for VLA-4 integrin assays; Jurkat cells, compound autofluorescence, flow cytometry; active compounds read high; 1 = vehicle-only cell background; fluorescence ratio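 (tested at 10 µM compound in the well)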; actives 0.61% (n = 24,000);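 active = fluorescence ratio above 2.44, which is 1 plus 3 SD of all ratios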;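 also: green fluorescence of cells measured with 488 nm excitation and 530 nm emission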
LNCaP diff act = LNCaP prostate cell differentiation activation; side scatter shift, % at 10 µM; flow cytometry side scatter, 4 d; actives 0.56% (n = 24,000); AID 795;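 active = side scatter shift above 30%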;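 also: androgen-responsive LNCaP prostate cancer cells in charcoal-stripped serum medium; percent of cells past a gate set so DMSO wells show 10% shift; higher shift means more granular cells and more differentiation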
The depositor's hits bear a star.

SMILES	VLA-4 agonist	VLA-4 antagonist	Jurkat autofluor	LNCaP diff act
O=C(COc1ccc2ccccc2c1)N1CCN(C2CCN(Cc3ccccc3)CC2)CC1	1	-12	1.1	46*
Cc1cc(C)n2nc(SC(C)C(=O)N3CCC4(CC3)OCCO4)nc2n1 (stereo not given)	7	2	0.93	7
